# From the supplement of paper PMC13380429
# A number with no mark means an inactive call.
# System: Vero E6 infected with SARS-CoV-2
# Experiment: inhibition of SARS-CoV-2 cytopathic effect; higher = more antiviral protection, active = above 15
# Conditions: 48 h
Structure (SMILES),inhibition of SARS-CoV-2 cytopathic effect (1 nM) [%],inhibition of SARS-CoV-2 cytopathic effect (8.33 nM) [%],inhibition of SARS-CoV-2 cytopathic effect (100 nM) [%],inhibition of SARS-CoV-2 cytopathic effect (833.33 nM) [%],inhibition of SARS-CoV-2 cytopathic effect (10000 nM)
CN1C(=O)CCS(=O)(=O)C1c1ccc(Cl)cc1 (stereo not given) [chlormezanone],-2.2,-0.15,0.74,0.68,1.19%
O=C(O)c1cc(-c2ccccc2)nc2ccccc12 [cinchophen],-0.85,-0.04,-2.56,0.2,2.97%
Cc1csc(S(=O)(=O)N(CC(C)C)c2cc3c(cc2OCc2ccc(C(=O)O)cc2)CCC3)n1,-2.46,-1.9,3.16,2.51,2.78%
CNC(=O)c1cc(Oc2ccc(NC(=O)Nc3ccc(Cl)c(C(F)(F)F)c3)c(F)c2)ccn1 [regorafenib],2.3,3.25,1.21,-1.69,2.67%
CC(ONC(=O)c1cc(C(F)(F)F)cc(C(F)(F)F)c1)C(=O)Nc1ccc(Cl)cc1 (stereo not given),1.52,-0.64,0.05,-2.31,5.49%
O=C(O)[C@H](Cc1c[nH]c2ccccc12)N1C(=O)c2ccccc2C1=O,2.9,3.8,-0.51,-0.14,0.14%
OB1OCc2cc(Cl)ccc21,1.12,2.29,2.68,2.33,1.07%
Cc1nc2ccccc2n1Cc1ccc(Cl)cc1 [chlormidazole],-3.42,-1.1,-6.27,-3.55,-4.49%
CN1CCC(=C2c3ccccc3CCc3sccc32)CC1 [pizotifen],2.55,-0.27,0.72,1.5,-3.38%
NC1CCN(c2c(F)cc3c(=O)c(C(=O)O)cn(C4CC4)c3c2Cl)C1 (stereo not given) [clinafloxacin],2.47,0.61,-1,-0.8,0.5%
COc1cc2ncnc(Nc3ccc(F)c(Cl)c3)c2cc1OCCCN1CCOCC1 [gefitinib],-1.32,-0.45,-4.25,-11.2,-22.2%
Cc1ccc(S(=O)(=O)Cc2nc(-c3ccc(C(=O)NCc4cccnc4)cc3)oc2C)cc1,-2.69,-2.16,-15.4,-19.2,-16.4%
CNC(=O)Oc1ccccc1OC(C)C [propoxur],2.55,4.24,3.02,2.09,2.81%
O[C@H]1CC[C@H](Nc2nc(-c3ccccc3)nc3[nH]ccc23)CC1,-1.91,-3.12,-4.27,-1.49,-0.8%
C[C@]12CC[C@H](O)C[C@H]1CC[C@@H]1[C@@H]2CC[C@]2(C)[C@@H](c3ccc(=O)oc3)C[C@H]3O[C@]132 [resibufogenin],-0.2,-2.33,-5.86,-20.4,-20.4%
OC(CCCN1CCCCC1)(c1ccccc1)c1ccccc1 [diphenidol],-5.55,-3.34,-2.4,-1.92,-2.8%
CN1C(=O)CN=C(c2ccccc2)c2cc(Cl)ccc21 [diazepam],-0.19,0.35,1.99,0.56,0.22%
CC(C)(C)[C@]1(O)CC2OC(=O)CC23C(=O)OC2OC(=O)[C@H](O)C231 (stereo not given in full) [bilobalide],-0.27,0.92,0.44,-0.26,-0.37%
CC(=O)[C@H]1CC[C@H]2[C@@H]3CCC4=CC(=O)CC[C@]4(C)[C@H]3CC[C@]12C [progesterone],-0.08,0.75,2.72,2.43,5.82%
Cc1nc(-c2cccnc2)sc1C(=O)Nc1ccccc1-c1cn2c(CN3CCOCC3)csc2n1,-1.3,1.11,1.74,0.18,-2.05%

Structure (SMILES),inhibition of SARS-CoV-2 cytopathic effect (1 nM) [%],inhibition of SARS-CoV-2 cytopathic effect (8.33 nM) [%],inhibition of SARS-CoV-2 cytopathic effect (100 nM) [%],inhibition of SARS-CoV-2 cytopathic effect (833.33 nM) [%],inhibition of SARS-CoV-2 cytopathic effect (10000 nM)
CCN1CCN(c2cc3c(cc2F)c(=O)c(C(=O)O)cn3C2CC2)CC1 [enrofloxacin],2.85,4.7,2.54,2.88,5.39%
CCCCCCCC(=O)N[C@H](CN1CCCC1)[C@H](O)c1ccc2c(c1)OCCO2 [eliglustat],3.28,2.4,-0.12,4.02,0.05%
Oc1ccc([C@@H]2Oc3ccc(O)cc3[C@@H]3CCC[C@@H]32)cc1 [erteberel],-2.79,0.52,-1.51,-4.66,2.31%
Cc1noc(C)c1-c1ccc(-c2cc(C(N)=O)c(NC(N)=O)s2)c(O[C@H]2CCNC2)c1,1.7,2.12,2.46,-12.1,2.19%
NCCCCCc1c[nH]cn1 [impentamine],-2.08,-1.69,-0.14,-0.52,0.02%
CCCc1nn(C)c2c(=O)[nH]c(-c3cc(S(=O)(=O)N4CCN(C)CC4)ccc3OCC)nc12 [sildenafil],2.67,2.01,0.47,2.04,-2.29%
Nc1nc(=O)c2nc(CNc3ccc(C(=O)N[C@@H](CCC(=O)O)C(=O)O)cc3)cnc2[nH]1 [folic-acid],-1.27,1.24,0.24,1.38,-0.44%
O.O.O.O.O=C([O-])CC(O)(CC(=O)[O-])C(=O)[O-].[Li+].[Li+].[Li+] [lithium-citrate],0.34,-0.51,-1.43,1.38,1.33%
CCC(=O)O[C@@H](O[P@@](=O)(CCCCc1ccccc1)CC(=O)N1C[C@H](C2CCCCC2)C[C@H]1C(=O)O)C(C)C [fosinopril],-0.77,0.8,2.37,1.19,3.18%
Cc1c(O)cccc1C(=O)N[C@@H](CSc1ccccc1)[C@H](O)CN1C[C@H]2CCCC[C@H]2C[C@H]1C(=O)NC(C)(C)C [nelfinavir],-4.7,-3.72,-1.32,3.72,43.2% (active)
CN1CCN(c2cccc3[nH]c(=O)oc23)CC1 [pardoprunox],0.73,1.76,3.14,-2.14,1.85%
O=C(O)Cc1sc(-c2ccccc2)nc1-c1ccc(Cl)cc1 [fentiazac],-0.18,-2.64,-1.78,0.61,1.91%
O=C1c2ccccc2C(=O)c2ccccc21 [anthraquinone],-2.37,-0.48,-1.17,1.54,0.18%
O=C(NCCNCC(O)COc1ccc(O)cc1)N1CCOCC1 (stereo not given) [xamoterol],-2.07,-0.88,-0.13,0.01,3.26%
COCCCOc1cc(C[C@@H](C[C@H](N)[C@@H](O)C[C@H](C(=O)NCC(C)(C)C(N)=O)C(C)C)C(C)C)ccc1OC [aliskiren-hemifumarate],0.8,-0.18,-1.58,-0.63,-0.23%
Cc1cccc(C)c1OCC(C)N (stereo not given) [mexiletine],4.03,3.45,2.85,7.08,5.03%
COc1ccc(Cc2nccc3cc(OC)c(OC)cc23)cc1OC [papaverine],-0.41,0.26,-3.04,-2.94,-1.53%
Cc1c(-c2ccc(O)cc2)n(Cc2ccc(OCCN3CCCCCC3)cc2)c2ccc(O)cc12 [bazedoxifene],-2,-3.97,-2.44,-5.76,48.9% (active)
COc1ccc(/C=C/C(=O)/C=C(O)/C=C/c2ccc(OC)c(OC)c2)cc1OC,1.2,-0.13,3.36,5.15,19.7% (active)
S=C(S)N1CCCC1 [pyrrolidine-dithiocarbamate],2.71,4.55,4.28,12.7,24.8% (active)
